In publication PMC11006913:

What was measured:
Assay in all cases: PBM; 200 nM protein, PBS
Conditions in all cases: dsDNA, one strand shown
[1] = target: HESX1 (Homo sapiens, UniProt Q9UBX0 95-180, R165K)
[2] = target: HOXB4 (Homo sapiens, UniProt P17483 148-234)
[3] = target: SHOX (Homo sapiens, UniProt O15266 103-189)
[4] = target: HESX1 (Homo sapiens, UniProt Q9UBX0 95-180)
[5] = target: HOXA4 (Homo sapiens, UniProt Q00056 201-287, R217L)
[6] = target: HOXB4 (Homo sapiens, UniProt P17483 148-234, V174I)
[7] = target: MSX2 (Homo sapiens, UniProt P35548 130-214, R199I)
[8] = target: ALX3 (Homo sapiens, UniProt O95076 139-225, N203Q)
[9] = target: SHOX (Homo sapiens, UniProt O15266 103-189, R173C)
[10] = target: ALX3 (Homo sapiens, UniProt O95076 139-225)
[11] = target: PROP1 (Homo sapiens, UniProt O75360 56-141)
[12] = target: HESX1 (Homo sapiens, UniProt Q9UBX0 95-180, R109Q)
[13] = target: PROP1 (Homo sapiens, UniProt O75360 56-141, R99H)
[14] = target: ALX3 (Homo sapiens, UniProt O95076 139-225, L168Q)
[15] = target: HESX1 (Homo sapiens, UniProt Q9UBX0 95-180, P111T)
[16] = target: ALX3 (Homo sapiens, UniProt O95076 139-225, L168V)
[17] = target: PROP1 (Homo sapiens, UniProt O75360 56-141, F88S)
[18] = target: MSX2 (Homo sapiens, UniProt P35548 130-214, F161Y)
[19] = target: HESX1 (Homo sapiens, UniProt Q9UBX0 95-180, F115L)
[20] = target: ALX3 (Homo sapiens, UniProt O95076 139-225, N203S)
Sequence of ALX3 (Homo sapiens, UniProt O95076 139-225, N203S) (O95076 139-225 N203S): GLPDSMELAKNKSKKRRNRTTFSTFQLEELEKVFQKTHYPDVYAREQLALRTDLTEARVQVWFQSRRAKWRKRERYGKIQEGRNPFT

Sequence of PROP1 (Homo sapiens, UniProt O75360 56-141, F88S) (O75360 56-141 F88S): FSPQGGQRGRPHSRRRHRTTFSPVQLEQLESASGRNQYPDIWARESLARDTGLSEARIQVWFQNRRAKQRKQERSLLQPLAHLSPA
Sequence of HOXB4 (Homo sapiens, UniProt P17483 148-234, V174I) (P17483 148-234 V174I): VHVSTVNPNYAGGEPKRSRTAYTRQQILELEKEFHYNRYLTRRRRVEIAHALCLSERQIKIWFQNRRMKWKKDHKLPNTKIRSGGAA
Sequence of ALX3 (Homo sapiens, UniProt O95076 139-225, L168V) (O95076 139-225 L168V): as the sequence (O95076 139-225 N203S) above, with L30V, S65N counted along it
Sequence of HESX1 (Homo sapiens, UniProt Q9UBX0 95-180) (Q9UBX0 95-180): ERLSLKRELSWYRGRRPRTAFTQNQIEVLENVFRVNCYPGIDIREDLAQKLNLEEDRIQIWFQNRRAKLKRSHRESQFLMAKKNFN
Sequence of MSX2 (Homo sapiens, UniProt P35548 130-214, F161Y) (P35548 130-214 F161Y): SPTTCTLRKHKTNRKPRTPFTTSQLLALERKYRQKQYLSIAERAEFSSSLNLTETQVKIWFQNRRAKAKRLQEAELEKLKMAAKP
Sequence of ALX3 (Homo sapiens, UniProt O95076 139-225, N203Q) (O95076 139-225 N203Q): as the sequence (O95076 139-225 N203S) above, with S65Q counted along it
Sequence of ALX3 (Homo sapiens, UniProt O95076 139-225, L168Q) (O95076 139-225 L168Q): as the sequence (O95076 139-225 N203S) above, with L30Q, S65N counted along it
Sequence of HESX1 (Homo sapiens, UniProt Q9UBX0 95-180, R165K) (Q9UBX0 95-180 R165K): as the sequence (Q9UBX0 95-180) above, with R71K counted along it
Sequence of HESX1 (Homo sapiens, UniProt Q9UBX0 95-180, R109Q) (Q9UBX0 95-180 R109Q): as the sequence (Q9UBX0 95-180) above, with R15Q counted along it
Sequence of HESX1 (Homo sapiens, UniProt Q9UBX0 95-180, F115L) (Q9UBX0 95-180 F115L): as the sequence (Q9UBX0 95-180) above, with F21L counted along it
Sequence of PROP1 (Homo sapiens, UniProt O75360 56-141) (O75360 56-141): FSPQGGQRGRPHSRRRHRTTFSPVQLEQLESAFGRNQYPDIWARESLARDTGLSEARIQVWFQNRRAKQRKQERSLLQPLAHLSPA
Sequence of SHOX (Homo sapiens, UniProt O15266 103-189) (O15266 103-189): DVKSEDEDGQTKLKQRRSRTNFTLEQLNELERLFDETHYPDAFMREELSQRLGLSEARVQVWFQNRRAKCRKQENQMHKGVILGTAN
Sequence of MSX2 (Homo sapiens, UniProt P35548 130-214, R199I) (P35548 130-214 R199I): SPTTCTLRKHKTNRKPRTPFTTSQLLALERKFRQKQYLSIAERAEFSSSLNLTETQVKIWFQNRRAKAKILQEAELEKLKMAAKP
Sequence of PROP1 (Homo sapiens, UniProt O75360 56-141, R99H) (O75360 56-141 R99H): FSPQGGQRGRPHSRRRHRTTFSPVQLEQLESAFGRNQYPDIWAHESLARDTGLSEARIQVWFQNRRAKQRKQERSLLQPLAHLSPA
Sequence of HOXB4 (Homo sapiens, UniProt P17483 148-234) (P17483 148-234): as the sequence (P17483 148-234 V174I) above, with I27V counted along it
Sequence of HESX1 (Homo sapiens, UniProt Q9UBX0 95-180, P111T) (Q9UBX0 95-180 P111T): as the sequence (Q9UBX0 95-180) above, with P17T counted along it
Sequence of HOXA4 (Q00056 201-287 R217L): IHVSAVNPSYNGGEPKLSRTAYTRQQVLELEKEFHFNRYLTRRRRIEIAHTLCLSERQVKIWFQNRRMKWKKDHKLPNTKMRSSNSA
Sequence of SHOX (Homo sapiens, UniProt O15266 103-189, R173C) (O15266 103-189 R173C): as the sequence (O15266 103-189) above, with R71C counted along it
Sequence of ALX3 (Homo sapiens, UniProt O95076 139-225) (O95076 139-225): as the sequence (O95076 139-225 N203S) above, with S65N counted along it

Sequence	binding signal [1]	binding signal [2]	binding signal [3]	binding signal [4]	binding signal [5]	binding signal [6]	binding signal [7]	binding signal [8]	binding signal [9]	binding signal [10]	binding signal [11]	binding signal [12]	binding signal [13]	binding signal [14]	binding signal [15]	binding signal [16]	binding signal [17]	binding signal [18]	binding signal [19]	binding signal [20]
AATTAATC	11.9 upbm affinity estimate (log intensity, higher = more binding, comparable within an allelic series)	13.2 upbm affinity estimate (log intensity, higher = more binding, comparable within an allelic series)	11.9 upbm affinity estimate (log intensity, higher = more binding, comparable within an allelic series)	12 upbm affinity estimate (log intensity, higher = more binding, comparable within an allelic series)	12.3 upbm affinity estimate (log intensity, higher = more binding, comparable within an allelic series)	13.9 upbm affinity estimate (log intensity, higher = more binding, comparable within an allelic series)	12.3 upbm affinity estimate (log intensity, higher = more binding, comparable within an allelic series)	8.39 upbm affinity estimate (log intensity, higher = more binding, comparable within an allelic series)	9.4 upbm affinity estimate (log intensity, higher = more binding, comparable within an allelic series)	12.5 upbm affinity estimate (log intensity, higher = more binding, comparable within an allelic series)	11.2 upbm affinity estimate (log intensity, higher = more binding, comparable within an allelic series)	9.36 upbm affinity estimate (log intensity, higher = more binding, comparable within an allelic series)	11.1 upbm affinity estimate (log intensity, higher = more binding, comparable within an allelic series)	10.6 upbm affinity estimate (log intensity, higher = more binding, comparable within an allelic series)	10.7 upbm affinity estimate (log intensity, higher = more binding, comparable within an allelic series)	10.2 upbm affinity estimate (log intensity, higher = more binding, comparable within an allelic series)	7.81 upbm affinity estimate (log intensity, higher = more binding, comparable within an allelic series)	13 upbm affinity estimate (log intensity, higher = more binding, comparable within an allelic series)	7.79 upbm affinity estimate (log intensity, higher = more binding, comparable within an allelic series)	8.52 upbm affinity estimate (log intensity, higher = more binding, comparable within an allelic series)
ATCAATTA	13.5 upbm affinity estimate (log intensity, higher = more binding, comparable within an allelic series)	13.4 upbm affinity estimate (log intensity, higher = more binding, comparable within an allelic series)	12.6 upbm affinity estimate (log intensity, higher = more binding, comparable within an allelic series)	13.4 upbm affinity estimate (log intensity, higher = more binding, comparable within an allelic series)	12.6 upbm affinity estimate (log intensity, higher = more binding, comparable within an allelic series)	14.1 upbm affinity estimate (log intensity, higher = more binding, comparable within an allelic series)	13.1 upbm affinity estimate (log intensity, higher = more binding, comparable within an allelic series)	8.5 upbm affinity estimate (log intensity, higher = more binding, comparable within an allelic series)	10.1 upbm affinity estimate (log intensity, higher = more binding, comparable within an allelic series)	12.7 upbm affinity estimate (log intensity, higher = more binding, comparable within an allelic series)	11.8 upbm affinity estimate (log intensity, higher = more binding, comparable within an allelic series)	10.2 upbm affinity estimate (log intensity, higher = more binding, comparable within an allelic series)	12.2 upbm affinity estimate (log intensity, higher = more binding, comparable within an allelic series)	10.9 upbm affinity estimate (log intensity, higher = more binding, comparable within an allelic series)	12.1 upbm affinity estimate (log intensity, higher = more binding, comparable within an allelic series)	10.4 upbm affinity estimate (log intensity, higher = more binding, comparable within an allelic series)	7.84 upbm affinity estimate (log intensity, higher = more binding, comparable within an allelic series)	13.7 upbm affinity estimate (log intensity, higher = more binding, comparable within an allelic series)	8.22 upbm affinity estimate (log intensity, higher = more binding, comparable within an allelic series)	8.66 upbm affinity estimate (log intensity, higher = more binding, comparable within an allelic series)
ATAATTAG	13.4 upbm affinity estimate (log intensity, higher = more binding, comparable within an allelic series)	13.6 upbm affinity estimate (log intensity, higher = more binding, comparable within an allelic series)	13 upbm affinity estimate (log intensity, higher = more binding, comparable within an allelic series)	13.4 upbm affinity estimate (log intensity, higher = more binding, comparable within an allelic series)	12.7 upbm affinity estimate (log intensity, higher = more binding, comparable within an allelic series)	14.3 upbm affinity estimate (log intensity, higher = more binding, comparable within an allelic series)	13.2 upbm affinity estimate (log intensity, higher = more binding, comparable within an allelic series)	8.56 upbm affinity estimate (log intensity, higher = more binding, comparable within an allelic series)	10.3 upbm affinity estimate (log intensity, higher = more binding, comparable within an allelic series)	12.9 upbm affinity estimate (log intensity, higher = more binding, comparable within an allelic series)	12.1 upbm affinity estimate (log intensity, higher = more binding, comparable within an allelic series)	9.82 upbm affinity estimate (log intensity, higher = more binding, comparable within an allelic series)	12.1 upbm affinity estimate (log intensity, higher = more binding, comparable within an allelic series)	11.2 upbm affinity estimate (log intensity, higher = more binding, comparable within an allelic series)	12 upbm affinity estimate (log intensity, higher = more binding, comparable within an allelic series)	10.8 upbm affinity estimate (log intensity, higher = more binding, comparable within an allelic series)	7.99 upbm affinity estimate (log intensity, higher = more binding, comparable within an allelic series)	13.7 upbm affinity estimate (log intensity, higher = more binding, comparable within an allelic series)	8.28 upbm affinity estimate (log intensity, higher = more binding, comparable within an allelic series)	8.75 upbm affinity estimate (log intensity, higher = more binding, comparable within an allelic series)
CAATTACC	12.7 upbm affinity estimate (log intensity, higher = more binding, comparable within an allelic series)	13 upbm affinity estimate (log intensity, higher = more binding, comparable within an allelic series)	11.8 upbm affinity estimate (log intensity, higher = more binding, comparable within an allelic series)	12.6 upbm affinity estimate (log intensity, higher = more binding, comparable within an allelic series)	11.9 upbm affinity estimate (log intensity, higher = more binding, comparable within an allelic series)	13.7 upbm affinity estimate (log intensity, higher = more binding, comparable within an allelic series)	12.7 upbm affinity estimate (log intensity, higher = more binding, comparable within an allelic series)	8.27 upbm affinity estimate (log intensity, higher = more binding, comparable within an allelic series)	9.24 upbm affinity estimate (log intensity, higher = more binding, comparable within an allelic series)	12.4 upbm affinity estimate (log intensity, higher = more binding, comparable within an allelic series)	11.3 upbm affinity estimate (log intensity, higher = more binding, comparable within an allelic series)	8.97 upbm affinity estimate (log intensity, higher = more binding, comparable within an allelic series)	11.5 upbm affinity estimate (log intensity, higher = more binding, comparable within an allelic series)	10.3 upbm affinity estimate (log intensity, higher = more binding, comparable within an allelic series)	10.9 upbm affinity estimate (log intensity, higher = more binding, comparable within an allelic series)	9.72 upbm affinity estimate (log intensity, higher = more binding, comparable within an allelic series)	7.4 upbm affinity estimate (log intensity, higher = more binding, comparable within an allelic series)	13.5 upbm affinity estimate (log intensity, higher = more binding, comparable within an allelic series)	7.62 upbm affinity estimate (log intensity, higher = more binding, comparable within an allelic series)	8.36 upbm affinity estimate (log intensity, higher = more binding, comparable within an allelic series)
GCAAGGGC	6.38 upbm affinity estimate (log intensity, higher = more binding, comparable within an allelic series)	7.23 upbm affinity estimate (log intensity, higher = more binding, comparable within an allelic series)	–	6.38 upbm affinity estimate (log intensity, higher = more binding, comparable within an allelic series)	9.73 upbm affinity estimate (log intensity, higher = more binding, comparable within an allelic series)	7.22 upbm affinity estimate (log intensity, higher = more binding, comparable within an allelic series)	–	–	–	–	–	6.49 upbm affinity estimate (log intensity, higher = more binding, comparable within an allelic series)	–	–	6.49 upbm affinity estimate (log intensity, higher = more binding, comparable within an allelic series)	–	–	–	6.53 upbm affinity estimate (log intensity, higher = more binding, comparable within an allelic series)	–
